From PubChem BioAssay
TEAD-YAP inh: TEAD-YAP interaction inhibition, primary screen, TEAD-YAP interaction inhibitor project, luminescence, HEK-TIYL cells; 640,000 compounds, 1.4% hits; inhibition, % at 9.12 µM; TEAD-Gal4/YAP UAS-luciferase luminescence; in the data active = inhibition above about 32%
GPR151 activ: activators of human GPR151, primary screen, cell-based, PathHunter beta-arrestin, luminescence. G-protein coupled receptor 151 (Homo sapiens), Q8TDV0. PathHunter beta-arrestin GPR151 cells. activation, % at 11.2 µM. 650,000 compounds, 1% hits; in the data active = activation above about 4.9%
MITF inh: MITF inhibitors, primary screen, biochemical, AlphaScreen, human; Microphthalmia-associated transcription factor (Homo sapiens), O75030; AlphaScreen MITF homodimerization, bead proximity signal; inhibition, % at 2.6 µM; 650,000 compounds, 0.91% hits; in the data active = inhibition above about 50%
Target sequence (O75030 whole entry, looked up): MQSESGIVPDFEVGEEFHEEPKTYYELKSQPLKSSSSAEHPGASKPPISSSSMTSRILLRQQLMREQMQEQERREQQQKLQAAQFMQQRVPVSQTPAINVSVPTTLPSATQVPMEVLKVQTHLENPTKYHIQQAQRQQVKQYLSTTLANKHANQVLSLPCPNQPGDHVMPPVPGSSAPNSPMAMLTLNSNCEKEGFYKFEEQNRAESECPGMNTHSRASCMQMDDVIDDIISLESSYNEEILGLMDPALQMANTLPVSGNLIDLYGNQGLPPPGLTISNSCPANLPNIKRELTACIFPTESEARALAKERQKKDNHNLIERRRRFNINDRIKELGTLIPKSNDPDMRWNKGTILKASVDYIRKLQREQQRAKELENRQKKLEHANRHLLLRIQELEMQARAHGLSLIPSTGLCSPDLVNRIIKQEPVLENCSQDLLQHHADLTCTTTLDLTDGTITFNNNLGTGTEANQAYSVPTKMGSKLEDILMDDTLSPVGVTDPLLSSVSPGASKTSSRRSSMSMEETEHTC
FBW7 activator: FBW7 E3 ligase activators, primary screen, biochemical, AlphaScreen, human. F-box/WD repeat-containing protein 7 (Homo sapiens), Q969H0. AlphaScreen FBW7–phospho-cyclin E peptide binding, activator screen. normalized activity (activation), % at 26.1 µM. 650,000 compounds, 0.13% hits. AID 1259310, 2017; in the data active = normalized activity above about 1.9%;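 also: purified mutant Fbw7 with reduced substrate affinity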
Large screens that a line does not name were inactive. Shown are actives, neighbours in structure and some others; about 3.5% of the full set was active somewhere.

Cn1cc(-c2nc(Nc3ccc(-n4cnc(N5CCC(O)CC5)n4)cc3)ncc2Cl)cn1	TEAD-YAP inh 72
COc1ccc(C(=O)[C@@H]2[C@@H](c3ccccc3F)C(C#N)(C#N)[C@H]3C=Cc4ccccc4N23)cc1	TEAD-YAP inh 67
CCN(CC)c1ccc(-c2c3cc(O)c(=O)cc-3oc3cc(O)c(O)cc23)cc1	MITF inh 110
Cc1ccc(C2=Nn3c(nnc3-c3ccccc3C)SC2)cc1	TEAD-YAP inh 60
Cc1ccc2sc(-c3ccc(NS(C)(=O)=O)cc3)nc2c1	none
N[C@H](Cc1cccc(F)c1)c1nc2ccc(-c3cn[nH]c3)cc2[nH]1	none
O=C(NC1CCCCC1)C(c1ccncc1)N(C(=O)C(F)(F)F)C1CC1 (stereo not drawn)	none
O=C(C1CCN(c2nnc(N3CCCC3=O)s2)CC1)N1CCN(c2ccccc2)CC1	none
COc1cc(OC)cc(C(=O)n2nnc3ccccc32)c1	none
C=CCOc1ccccc1/C=N/n1nnnc1N	none
Nc1ccc(C(=O)ONc2nc3ccc(N)cc3[nH]2)cc1	none
Cc1nc2ccc(C(=O)NC3CCCCCC3)cc2nc1C	TEAD-YAP inh 50
C=C(C)CNC(=O)c1ccc(-c2cc3ccccc3o2)nc1NCc1cccnc1	none
COc1cc(C(=O)Nc2ccc(F)cc2F)cc(OC)c1OC	none
COc1ccc(NC(=O)CNCCN2CCCCC2)cc1	none
O=C1CCCN1CCCNc1nc(N2CCOCC2)nc2c1ncn2-c1ccsc1	TEAD-YAP inh 57
CCOc1cc(/C=C2\SC(=S)N(CCCC(=O)O)C2=O)ccc1O	TEAD-YAP inh 82.3
COC(=O)C(Sc1c(C)n(C)n(-c2ccccc2)c1=O)(C(F)(F)F)C(F)(F)F	none
Cc1cc(C)c(C2C(C#N)=C(N)Oc3n[nH]c(C)c32)cc1COc1ccc(F)cc1 (stereo not drawn)	none
CCC(C)c1ccc(NS(=O)(=O)c2ccc([N+](=O)[O-])cc2)cc1 (stereo not drawn)	none
Cc1ccc(OCC(=O)Nc2nccs2)c(Br)c1	TEAD-YAP inh 97.7
CCN(c1cccc(C)c1)S(=O)(=O)c1ccc2c(c1)oc(=O)n2C	TEAD-YAP inh 44
Cc1cccc(Cn2ccn(-c3cccc(Cl)c3)c(=O)c2=O)c1	TEAD-YAP inh 51
CCOc1cccc(C2C(C(=O)OC)=CN(C(C)C)C=C2C(=O)OC)c1	none
CS(=O)(=O)c1ccccc1C(=O)Nc1nc(-c2ccc(C#N)cc2)cs1	TEAD-YAP inh 34
O=C(CCC1CCCC1)Nc1c2c(nn1-c1ccc(F)cc1)CS(=O)C2 (stereo not drawn)	none
COc1ccc(C2Oc3c(cc(Br)cc3OC)C=C2[N+](=O)[O-])cc1OC (stereo not drawn)	TEAD-YAP inh 70
CCc1c(-c2ccccc2)n(CC(O)c2ccccc2)c2nc3c(c(=O)n(C)c(=O)n3C)n12 (stereo not drawn)	TEAD-YAP inh 38.9
N#Cc1c2ccc([N+](=O)[O-])cc2c(=O)n2c1[nH]c(=O)c1cc(Cl)ccc12	none
CCCOc1ccc(C(=O)NCC2COc3ccccc3O2)cc1OC (stereo not drawn)	none
COc1cc(C(=O)N/N=C/c2cccc(Br)c2)cc(OC)c1OC	TEAD-YAP inh 60
Cc1ccc2sc(-c3ccc(NC4=CC(=O)CC(C)(C)C4)cc3)nc2c1	TEAD-YAP inh 53
COc1cc(-c2cn[nH]c2)cc2c(=O)[nH]c([C@@H](N)Cc3cccc(F)c3)nc12	TEAD-YAP inh 68
COc1cc(Nc2nc(Cl)nc3c2ncn3-c2ccsc2)cc(OC)c1OC	TEAD-YAP inh 35
Cc1cc(C)n(-c2cccc(CN3CCN(CCc4ccccc4)C(CCO)C3)c2)n1 (stereo not drawn)	none
CCOc1ccc(C(=O)NCC(=O)OCCCC(=O)c2ccc(F)cc2)cc1OCC	none
O=C(NCCCO)C(=O)NCC(c1ccco1)N1CCN(c2ccccc2)CC1 (stereo not drawn)	none
Cc1cccc2cc3c(nc12)OCC(=O)N(Cc1ccccc1)C3	TEAD-YAP inh 58, FBW7 activator 26
Cc1cc2nc(N3CCCN(Cc4ccc(CO)o4)CC3)nc(C)c2cc1C	none
CC1=CSC2=NC(=O)/C(=C\c3coc4ccccc4c3=O)C(=N)N12	none
CC(C)n1c(NCCN2CCOCC2)nc2c(Nc3ccc(N4CCOCC4)cc3)ncnc21	none
COc1cc(Nc2nccn3c(-c4ccc5ccccc5c4)cnc23)cc(OC)c1OC	TEAD-YAP inh 54
COC(=O)C1=CN(Cc2ccc(OC)c(OC)c2)C=C(C(=O)OC)C1c1ccc(OCc2ccccc2)c(OC)c1	none
CC(=O)n1nc(NCc2ccccc2)nc1NCc1ccccc1	none
COc1cc(CNc2ccc3ncc(-c4cccc(N(C)C)c4)n3n2)cc(OC)c1OC	TEAD-YAP inh 50
COc1ccccc1OCC(=O)N/N=C/c1ccc([N+](=O)[O-])cc1	none
Cc1cc(C=O)c(C)n1-c1ccc(C(=O)O)c(Cl)c1	MITF inh 70
Cc1ccc(/C=N/NC(=O)c2cc(Br)ccc2OC(C)C)o1	TEAD-YAP inh 46
Cc1nnc(SCC(=O)O)n1/N=C/c1ccc2c(c1)OCO2	none
O=C(Nc1ccccc1[N+](=O)[O-])c1cccc(Cl)c1Cl	none
Fc1ccc(CSc2nn3cnnc3s2)cc1	TEAD-YAP inh 58
C=CCN1C(=O)/C(=C\c2ccc(C(=O)O)cc2)S/C1=N/c1nnc(CC)s1	none
c1ccc(CN2CCC(Nc3nc(Nc4ccccc4)nc4c3ncn4C3CCCCC3)CC2)cc1	none
O=c1cc2oc3cc(O)c(O)cc3c(-c3cccnc3)c-2cc1O	MITF inh 100.5
C[C@H]1Cc2c(-c3ccccc3)nc3c(c2CO1)CN(C(=O)Cc1cccs1)CC3	none (no result: TEAD-YAP inh)
CCOc1ccccc1NC(=O)C(CC)Sc1nc2ccsc2c(=O)n1CCC(=O)O (stereo not drawn)	none
COc1ccc(CCNc2nc(-c3cccs3)ncc2C)cc1	TEAD-YAP inh 44
NC(=O)C1CCN(C(=S)c2ccccc2)CC1	none
OCC#CCSc1ncnn1-c1ccccc1	FBW7 activator 7.2
COc1ccc2ccccc2c1/C=C1/N=C(c2cccc(Br)c2)OC1=O	none
COc1cccc(Nc2nc(-c3ccc(OC)cc3OC)cs2)c1	TEAD-YAP inh 64
Cc1ncn(-c2ccc(Nc3nccc(-c4ccc(N5CCCC(O)C5)c(C#N)c4)n3)cc2)n1 (stereo not drawn)	TEAD-YAP inh 35
CCOC(=O)c1ccc(NCN2C(=O)c3ccc(Br)cc3C2=O)cc1	none
CCS(=O)(=O)Nc1ccc(-c2cn3c(C)csc3n2)cc1	TEAD-YAP inh 33
COC(=O)C1=CN(Cc2ccc(OC)cc2)C=C(C(=O)OC)C1c1ccccc1F	FBW7 activator 1.9
Cc1ccccc1OCc1nc(N(C)CCN(C)C)c2cc(-c3cn[nH]c3)ccc2n1	none
